Compounds with a hit are over-represented: about 7.5% of the library has one in this group of screens.
NPC1 prom act – qHTS Assay for NPC1 Promoter Activators; Huh7 NPC1 promoter luciferase reporter, 24 h; Potency, µM (doses to about 9.22 µM), inactives show at the top dose activation, usual class: activators; 320,000 tested, 2.4% active; further: % of control where 0% means no effect; nearly all actives have a fitted effect of over 60% in size
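Compounds in DMSO were transferred onto Huh7 NPC1-luciferase reporter cells pre-incubated 2 h; after 24 h at 37 °C, Amplite reagent was dispensed and luminescence recorded 10 min later.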
Luc counter – Counterscreen for Luciferase (Kinase-Glo TM) Inhibition. AID 1379, 2008. Kinase-Glo luciferase, ATP luminescence, 8 min. 200,000 tested, 0.28% active. Potency, µM (series often up to 38.3 µM), for the others: at the top dose activity change, negative = inhibition, most hits filed as inhibitors; further: on the % scale 0 is the no-effect control and ±100 the full control effect; nearly all actives have a fitted effect of over 60% in size
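Light output from Kinase-Glo luciferase with luciferin and 10 uM ATP in 50 mM imidazole pH 7.2, KCl, MgCl2, Tween 20, BSA; compound pin-delivered, 8-min ambient incubation, then luminescence read.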
SMN2 splice enh – qHTS Assay for Enhancers of SMN2 Splice Variant Expression | HEK293 SMN2-luciferase splicing reporter, luminescence, 30-36 h | Potency, µM (highest dose often 46.1 µM), inactives show at the highest dose activity change, positive = activation, usual class: activators | 210,000 tested, 2.8% active | AID 1458, 2008; further: % of control where 0% means no effect; nearly all actives have a fitted effect of over 55% in size
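HEK293 cells carry an SMN2 minigene-luciferase reporter in which exon 7 inclusion puts luciferase in frame. Cells were seeded at 2000 cells/well, attached for 10-12 hours, then exposed to compounds for 30-36 hours at 37C before ONE-Glo luminescence.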
FLuc counter – qHTS profiling assay for firefly luciferase inhibitor/activator using purifed enzyme and Km concentrations of substrates (counterscreen for miR-21 project); Luciferin 4-monooxygenase (Photinus pyralis), P08659; purified FLuc, Km substrates, luminescence inhibition; Potency, µM (series often up to 57.5 µM), for inactives: at the top dose activity change, negative = inhibition, actives largely listed as inhibitors; 360,000 tested, 6.9% active;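 further: plate controls were vehicle for no effect and reference inhibitor for full effect; nearly all actives have a fitted effect of over 55% in size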
Target sequence (P08659 whole entry, looked up): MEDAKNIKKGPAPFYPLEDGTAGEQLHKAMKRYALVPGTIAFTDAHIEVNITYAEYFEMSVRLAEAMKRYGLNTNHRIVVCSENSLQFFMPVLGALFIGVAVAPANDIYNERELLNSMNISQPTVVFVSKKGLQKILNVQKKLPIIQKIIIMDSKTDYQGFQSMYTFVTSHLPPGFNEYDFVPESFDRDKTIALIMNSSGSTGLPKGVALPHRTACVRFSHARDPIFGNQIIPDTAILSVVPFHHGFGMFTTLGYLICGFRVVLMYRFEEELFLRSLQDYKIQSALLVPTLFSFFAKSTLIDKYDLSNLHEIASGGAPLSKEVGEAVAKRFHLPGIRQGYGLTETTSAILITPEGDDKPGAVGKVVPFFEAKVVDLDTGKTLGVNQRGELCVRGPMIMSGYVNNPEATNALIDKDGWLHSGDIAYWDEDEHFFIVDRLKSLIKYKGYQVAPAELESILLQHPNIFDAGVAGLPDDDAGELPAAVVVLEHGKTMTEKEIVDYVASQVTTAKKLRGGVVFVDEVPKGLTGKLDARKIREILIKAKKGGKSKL
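Biochemical qHTS of compounds, final roughly 60 µM downward over six points, against 10 nM purified firefly luciferase using Km concentrations of substrates (10 uM D-luciferin, 10 uM ATP) in Tris acetate pH 7.5 buffer; luminescence output.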
Rab9 prom act – qHTS Assay for Rab9 Promoter Activators; Huh7 Rab9 promoter-luciferase reporter, luminescence, 24 h; Potency, µM (doses to about 9.22 µM), without a hit: at the highest dose activation, negative = inhibition, usual class: activators; 320,000 tested, 2.8% active; further: % of control where 0% means no effect; nearly all actives have a fitted effect of over 60% in size
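Measured in stably transfected Huh7 cells bearing a Rab9 promoter–luciferase construct: 24 h compound treatment at 37 °C, followed by luminescence detection.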
ELG1 genotoxic – qHTS screen for small molecules that induce genotoxicity in human embryonic kidney (HEK293T) cells expressing luciferase-tagged ELG1; HEK293T ELG1-luciferase reporter, luminescence, 16 h; Potency, µM (series often up to 46 µM), for inactives: top-dose activity change, positive = activation, usual class: activators; 330,000 tested, 1.3% active; further: % of control where 0% means no effect; nearly all actives have a fitted effect of over 60% in size
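Cells (2,000/well) expressing the ELG1-luciferase fusion are dosed by pin tool and kept 16 hr at 37 °C, 5% CO2. Signal comes from ONE-Glo luciferase reagent after 30 min at room temperature.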
Starred values were filed as active, the others as inactive; ? = inconclusive; · = not tested or not shown; [ ] = another dose, or the depositor's remark. The call rests on the fitted dose curve; in most records, active means well fitted curve in the direction sought with a large enough effect; inconclusive means small, poorly fitted or top-dose-only effect, or another doubt; inactive means no such curve, though single readings can be large; an effect the other way counts as inactive or inconclusive. Potency means the concentration at half of the fitted maximal effect.

SMILES | NPC1 prom act | Luc counter | SMN2 splice enh | FLuc counter | Rab9 prom act | ELG1 genotoxic
Cc1ccn2cc(-c3cccc(NC(=O)CCC(=O)O)c3)nc2c1 | -6.1% | · | · | 0.849µM* | -4.7% | 9.7%
CN1CCN(Cc2c(O)ccc3cc(-c4ccc(Cl)cc4)c(=O)oc23)CC1 | · | · | · | -10.4% | · | ·
Cc1cc2c(cc1NC(=O)c1ccccc1C)n(C)c(=O)c(=O)n2C | · | · | · | -1.3% | · | ·
COc1ccc(NC(=O)CCC(=O)N/N=C/c2cn(C)nc2C)cc1 | -3.0% | · | · | 5.7% | -0.5% | -3.0%
COc1ccc(-c2cn3nc(SCC(=O)Nc4cccc(C)c4C)ccc3n2)cc1 | · | · | · | 2.13µM* | · | ·
CC(=O)Nc1cccc(NC(=O)c2ccc(COc3ccccc3)cc2)c1 | 2.82µM* | · | · | 2.13µM* | 2.82µM* | 14.6µM*
CC1=C/C(=C(/c2cc(C)c(O)c(Br)c2)c2ccccc2S(=O)(=O)O)C=C(Br)C1=O | -8.9% | · | · | 15.1µM* | -3.0%[1.84 µM] | -11.5%
Cc1ccc(-c2nc3cccnc3s2)cc1NC(=O)Cc1ccccc1 | · | · | · | 1.07µM* | · | ·
CCc1ccc(NC(=O)c2cc(C)on2)cc1 | 0.501µM* | -5.9% | 6.31µM* | 3.01µM* | 0.891µM* | ?
O=c1cc(-c2cccs2)oc2ccc(Cl)cc12 | 3.16µM* | · | · | 4.78µM* | 3.16µM* | ?
Cc1ccc(C(CNS(=O)(=O)c2cc(F)ccc2F)N2CCN(C)CC2)cc1 (stereo not drawn) | 1.9% | · | · | 0.4% | 6.3% | 12.7%
COC(=O)Cc1ccc(NC(=S)NC(C)(C)C)cc1 | 5.1% | 4.4% | 7.9% | 13.5µM* | 12.8% | 3.1%
CCOc1ccc(NC(=S)NC(=O)/C=C/c2ccc(C)cc2)c([N+](=O)[O-])c1 | 8.9% | -1.9% | · | ? | 5.9% | ?
Brc1ccc(-c2csc(NNC3=NCCCCC3)n2)cc1 | 5.9% | · | · | 19µM* | -6.4% | -3.0%
C=CCN(CC=C)S(=O)(=O)c1ccc2nc(NC(=O)C(C)C)sc2c1 | -26.3% | 3.3% | -23.4% | 5.6% | -21.8% | 4.4%
COc1ccc(C(=O)NCC(=O)OCc2ccc(Br)cc2)cc1 | -0.7% | -0.6% | -20.2% | -1.0% | -6.5% | 0.8%
CCCCCOC(=O)NCC(O)c1ccccc1 (stereo not drawn) | 2.51µM* | -9.2% | ? | 13.5µM* | 4.47µM* | ?
CC(=O)Nc1sc2c(c1C(N)=O)CCCC2 | -2.2% | -2.6% | 4.8% | 2.7% | 8.9% | -0.7%
COc1ccc(C(=O)c2c3ccccc3[n+]([O-])n2Cc2ccc(C(N)=O)cc2)cc1 | -3.1% | · | · | ? | -1.2% | 6.1%
Cc1csc2c(N3CCN(C(=O)Nc4ccc(OC(F)(F)F)cc4)CC3)ncnc12 | -0.8% | · | · | -19.9% | 0.6% | -9.7%
CN(C)/C=N/C(=S)Nc1cc(Cl)cc(Cl)c1 | -1.0% | 2.2% | -0.4% | 1.7% | -3.1%[1.84 µM] | -0.7%
Cc1ccc(C)c(N2C(=O)N(Cc3ccccc3C)c3ccccc3S2(=O)=O)c1 | · | · | · | -6.7% | · | ·
COc1ccc(NC(=O)c2ccc(S(=O)(=O)N3CCCCC3)cc2)cc1OC | · | · | · | · | · | 1.0%
COc1ccc(C(=O)N/N=C/c2c[nH]c3ccccc23)cc1 | ? | · | · | 13.5µM* | 25.9% | 3.4%
CCOc1ccc(Br)cc1C(=O)N/N=C/c1cccc(C)n1 | 1.0% | · | · | 2.3% | -2.1% | 1.0%
SMILES | NPC1 prom act | Luc counter | SMN2 splice enh | FLuc counter | Rab9 prom act | ELG1 genotoxic
O=S1(=O)CC/C(=N\Nc2ccccc2)c2ccsc21 | 1.0% | 0.7% | -10.8% | ? | -0.8% | 6.9%
CC(C)(C)n1ncc2c(=O)n(CC(=O)NCc3ccc(F)cc3)cnc21 | 0.501µM* | -8.0% | 8.91µM* | 4.26µM* | 0.355µM* | 4.11µM*
CCOC(=O)c1ccc(NC(=O)CN2C(=O)CSC(C)C2=O)cc1 (stereo not drawn) | -4.1% | 2.2% | -18.2% | 16.9µM* | -3.9% | 1.3%
CCCn1cnc2c(sc3nc4c(cc32)CSC(C)(C)C4)c1=O | 2.82µM* | 1.0% | 12.6µM* | ? | 1.58µM* | 4.61µM*
N#C/C(=C\c1cccc(OCC(=O)O)c1)c1nc2ccccc2[nH]1 | -4.2% | · | · | 16.9µM* | 13.0% | 1.7%
O=C(Nc1ccc(N2CCOCC2)c(Cl)c1)c1ccccc1Cl | 25.7% | 0.9% | · | 26.9µM* | ? | ?
Cc1ccnc(NC(=O)c2ccc(S(=O)(=O)N3CCC(C)CC3)cc2)c1 | -1.6% | · | · | 6.75µM* | -3.6% | 0.731µM*
Cc1ccc(S(=O)(=O)c2cn(Cc3ccccc3)c3cc(N4CCCC4)c(F)cc3c2=O)cc1 | · | · | · | -7.0% | · | ·
COC(=O)c1cccc(Oc2cccc(Cl)n2)c1 | -2.1% | 3.6% | 3.1% | -9.1% | 15.6% | -2.1%
O=C(CCN1C(=O)/C(=C/c2ccc3c(c2)OCO3)SC1=S)Nc1cccc(C(=O)O)c1 | 10.2% | · | · | 21.3µM* | 0.2% | 1.9%
O=C(N/N=C/c1ccccc1)c1c(O)c2ccccc2[nH]c1=O | 1.78µM* | -3.6% | 3.55µM* | ? | 1.41µM* | 13.5%
COc1cc(Nc2ccc(S(N)(=O)=O)cc2)c([N+](=O)[O-])nc1[N+](=O)[O-] | -4.0% | · | · | 0.3% | -1.6% | -0.4%
COCCn1c(Cc2ccccc2)nnc1SCC(=O)Nc1oc(C)c2c(C)n[nH]c(=O)c12 | -2.1% | · | · | 8.6% | 0.8% | 0.6%
CC(CN(C)C)NC(=O)c1ccc(Cc2nc3ccccc3[nH]2)cc1 (stereo not drawn) | · | -2.3% | · | · | · | ·
COCC(=O)Nc1ccc(OC)c(Cl)c1 | 11.5% | · | · | 1.0% | 9.5% | 12.5%
Cc1nc2c(C(=O)Nc3ccc(N4CCCC(O)C4)cc3)snc2c(=O)[nH]1 (stereo not drawn) | 16.6% | · | · | 3.01µM* | 1.5% | 11.8%
CCOc1cc(C2c3c(-c4cc(C)ccc4O)n[nH]c3C(=O)N2CCCOC(C)C)ccc1O (stereo not drawn) | · | · | 0.0% | -10.5% | · | ·
CCC(=O)NC1=C(Cl)C(=O)C(NC(=O)CC)=C(Cl)C1=O | 2.9% | · | · | 5.36µM* | -3.7% | 0.8%
O=[N+]([O-])c1ccc(-c2nc3ccc([N+](=O)[O-])cc3[nH]2)cc1 | 1.58µM* | -4.1% | · | 2.69µM* | ? | 0.2%
Cc1ccc2cc3c(nc2c1)OCC3 | 3.7% | · | · | -29.1% | 0.7% | 9.1%
O=C(NC1CC1)c1ccc(-n2cccc2)cc1 | 19.1% | -4.8% | 11.5% | ? | ? | 19.0%

High-throughput results deposited in PubChem by National Center for Advancing Translational Sciences (NCATS).
